A number with no mark means an inactive call. Calls of active or inactive are those of the source.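 How the source made its calls, unless noted: active means thallium flux through the channel raised or lowered by more than 3 SD from vehicle-only wells, actives on both sides; inactive means the rest.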
Experiments:
F380Y = assay: BK channel mutant inhibitors and activators – cell-based, U2OS BacMam, thallium flux, beta subunits, selectivity assay, profiling panel (AID 1259406); conditions: U2OS BacMam BK variants, at 30 µM;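 further: initial slope of Thallos dye fluorescence rise after thallium is added; log ratio against the mean of 0.3% DMSO vehicle wells on the same plate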
F380Y/beta1 = assay: as above; conditions: U2OS BacMam BK variants, at 30 µM
F380Y/beta2Delta = assay: as above; conditions: U2OS BacMam BK variants, at 30 µM
F380Y/beta4 = assay: as above; conditions: U2OS BacMam BK variants, at 30 µM
[1] = target: Calcium-activated potassium channel subunit alpha-1 (Homo sapiens) + Leucine-rich repeat-containing protein 26 (Homo sapiens) (UniProt Q12791+Q2I0M4); assay: as above; conditions: U2OS BacMam BK variants, F380Y/Slo1WT/gamma1, at 30 µM
Calcium-activated potassium channel subunit alpha-1 (Homo sapiens) + Leucine-rich repeat-containing protein 26 (Homo sapiens), sequence (Q2I0M4 whole entry, looked up, one chain of several): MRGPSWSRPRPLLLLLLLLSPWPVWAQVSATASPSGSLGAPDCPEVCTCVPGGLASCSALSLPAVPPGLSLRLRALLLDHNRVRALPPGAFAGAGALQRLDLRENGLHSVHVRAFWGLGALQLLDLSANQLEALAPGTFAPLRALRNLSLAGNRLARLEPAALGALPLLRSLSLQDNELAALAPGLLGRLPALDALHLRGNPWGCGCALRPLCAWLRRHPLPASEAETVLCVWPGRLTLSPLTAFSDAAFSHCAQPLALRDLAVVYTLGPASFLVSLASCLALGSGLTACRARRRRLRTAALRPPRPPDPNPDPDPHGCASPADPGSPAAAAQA

R275C = assay: as above; conditions: U2OS BacMam BK variants, at 30 µM
R275C/beta1 = assay: as above; conditions: U2OS BacMam BK variants, at 30 µM
R275C/beta2Delta = assay: as above; conditions: U2OS BacMam BK variants, at 30 µM
R275C/beta4 = assay: as above; conditions: U2OS BacMam BK variants, at 30 µM
R275C/Slo1WT/beta2 = assay: as above; conditions: U2OS BacMam BK variants, at 30 µM
[2] = antimalarial activity against Dd2 strain (AID 2302;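 active means growth inhibition above 50% at the single 2 µM test dose, taken to imply half-maximal potency below 2 µM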;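 further: 0% = DMSO untreated growth and 100% = chloroquine plus artemisinin killed control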); conditions: P. falciparum Dd2 in RBCs, LDH growth readout, 72 h; at 2 µM; hits give high values
[3] = human hepatoma cell viability loss – ATP luminescence, cytotoxicity control for P. falciparum antimalarial project, primary screen (AID 2303;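 active means inhibition above 50%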;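 further: 0% = DMSO wells and 100% = digitonin-killed cells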); conditions: HepG2 viability, 24-48 h, at 10 µM, hits give high values
[4] = target: L-lactate dehydrogenase (Plasmodium falciparum (isolate CDC / Honduras)) (UniProt Q27743); assay: PfLDH activity inhibition – cell lysate, 3D7 strain, counter-screen for P. falciparum growth inhibition project (AID 2304; call rule not given here;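 further: 0% = vehicle and 100% = reference inhibitor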); conditions: P. falciparum 3D7 crude extract, LDH APAD/NBT absorbance; at 2 µM; hits give high values
L-lactate dehydrogenase (Plasmodium falciparum (isolate CDC / Honduras)), sequence (Q27743 whole entry, looked up): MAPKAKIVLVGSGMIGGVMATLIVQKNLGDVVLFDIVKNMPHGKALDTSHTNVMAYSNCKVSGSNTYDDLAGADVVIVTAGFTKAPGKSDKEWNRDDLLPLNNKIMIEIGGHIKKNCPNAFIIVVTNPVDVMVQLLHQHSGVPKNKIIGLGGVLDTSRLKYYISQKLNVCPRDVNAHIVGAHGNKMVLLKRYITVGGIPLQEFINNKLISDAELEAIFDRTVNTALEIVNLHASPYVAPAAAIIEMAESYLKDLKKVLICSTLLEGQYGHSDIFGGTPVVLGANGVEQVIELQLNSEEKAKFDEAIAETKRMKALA

[5] = inhibition of 3D7 malaria parasite growth – strain 3D7 (AID 2306; call rule not given here;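 further: 0% = DMSO wells and 100% = chloroquine plus artemisinin control wells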); conditions: P. falciparum 3D7 erythrocytic growth, LDH absorbance, 72 h; at 2 µM; hits give high values
[6] = target: Protein kinase 7 (PK7), Plasmodium falciparum 3D7 (PF3D7_0213400) (UniProt Q7YTF7); assay: inhibition of Plasmodium PK7 catalytic activity – biochemical, TCAMS antimalarial set, Kinase-Glo luminescence (AID 1159587; call rule not given here); conditions: recombinant PfPK7, Kinase-Glo ATP depletion luminescence
Protein kinase 7 (PK7), Plasmodium falciparum 3D7 (PF3D7_0213400), sequence (Q7YTF7 1-343): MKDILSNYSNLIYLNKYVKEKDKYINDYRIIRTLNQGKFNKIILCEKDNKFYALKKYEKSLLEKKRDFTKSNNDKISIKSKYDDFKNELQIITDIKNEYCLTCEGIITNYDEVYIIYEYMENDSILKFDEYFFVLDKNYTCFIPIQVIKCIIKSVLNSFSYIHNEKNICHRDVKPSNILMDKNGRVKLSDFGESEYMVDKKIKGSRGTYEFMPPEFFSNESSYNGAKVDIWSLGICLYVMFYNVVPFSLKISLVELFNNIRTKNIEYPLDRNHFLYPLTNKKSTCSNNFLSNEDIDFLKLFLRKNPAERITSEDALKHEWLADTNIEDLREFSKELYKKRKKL

In the case of `Cc1cc2nccc(-c3cccnc3)n2n1`, the log fold change Tl+ flux (F380Y) is reported as -0.0198, the log fold change Tl+ flux (F380Y/beta1) is reported as -0.0232 and the log fold change Tl+ flux (F380Y/beta2Delta) is reported as 0.0219. For the same compound, the log fold change Tl+ flux (F380Y/beta4) was -0.0149, the log fold change Tl+ flux [1] was -0.0534 and the log fold change Tl+ flux (R275C) was 0.00294. For the same compound, the log fold change Tl+ flux (R275C/beta1) was -0.00487, the log fold change Tl+ flux (R275C/beta2Delta) was -0.00124 and the log fold change Tl+ flux (R275C/beta4) was 0.00702. For the same compound, the log fold change Tl+ flux (R275C/Slo1WT/beta2) was -0.00651.
In the case of `CCOC(=O)c1cnn(C(=O)c2ccc(-n3c(C)ccc3C)cc2)c1N`, the log fold change Tl+ flux (F380Y) is reported as -0.0269, the log fold change Tl+ flux (F380Y/beta1) is reported as -0.0106 and the log fold change Tl+ flux (F380Y/beta2Delta) is reported as -0.0157. It also gave a log fold change Tl+ flux (F380Y/beta4) of -0.067, a log fold change Tl+ flux [1] of 0.00537 and a log fold change Tl+ flux (R275C) of -0.0135. For the same compound, the log fold change Tl+ flux (R275C/beta1) was -0.0219, the log fold change Tl+ flux (R275C/beta2Delta) was 0.0233 and the log fold change Tl+ flux (R275C/beta4) was -0.00435. It also gave a log fold change Tl+ flux (R275C/Slo1WT/beta2) of 0.0525.
In the case of `CC(c1cccc(Nc2nccc(-c3c(-c4cccc(NC(=O)c5c(F)cccc5F)c4)nn4ncccc34)n2)c1)S(C)(=O)=O` (stereo not given), the growth inhibition [2] is reported as 98% (active), the inhibition [3] is reported as 79% (active) and the inhibition [4] is reported as 4%. For the same compound, the growth inhibition [5] was 98% (active) and the outcome [6] was “inactive”.
In the case of `O=C(Nc1cccc(-c2nn3ccccc3c2-c2ccnc(Nc3ccc(NCCCN4CCOCC4)c(F)c3)n2)c1)c1c(F)cccc1F`, the growth inhibition [2] is reported as 97% (active), the inhibition [3] is reported as 86% (active) and the inhibition [4] is reported as 0%. The growth inhibition [5] was 100% (active) and the outcome [6] was “inactive”.
In the case of `N#CC1=C(Nc2ccccc2Cl)SC(c2ccncc2)NC1=O` (stereo not given), the log fold change Tl+ flux (F380Y) is reported as -0.0226, the log fold change Tl+ flux (F380Y/beta1) is reported as 0.0482 and the log fold change Tl+ flux (F380Y/beta2Delta) is reported as 0.0198. It also gave a log fold change Tl+ flux (F380Y/beta4) of -0.00461, a log fold change Tl+ flux [1] of 0.0291 and a log fold change Tl+ flux (R275C) of 0.0616. The log fold change Tl+ flux (R275C/beta1) was 0.0544, the log fold change Tl+ flux (R275C/beta2Delta) was 0.0222 and the log fold change Tl+ flux (R275C/beta4) was 0.0286. It also gave a log fold change Tl+ flux (R275C/Slo1WT/beta2) of 0.0417.
With `CCOC(=O)C(C)Oc1ccc(NS(=O)(=O)c2cc(OC)ccc2OC)cc1Cl` (stereo not given) the log fold change Tl+ flux (F380Y) was -0.0459, the log fold change Tl+ flux (F380Y/beta1) was -0.0343 and the log fold change Tl+ flux (F380Y/beta2Delta) was -0.0957. The log fold change Tl+ flux (F380Y/beta4) was -0.104 (active), the log fold change Tl+ flux [1] was -0.0848 and the log fold change Tl+ flux (R275C) was -0.0618. It also gave a log fold change Tl+ flux (R275C/beta1) of 0.0118, a log fold change Tl+ flux (R275C/beta2Delta) of -0.0738 and a log fold change Tl+ flux (R275C/beta4) of -0.0156. It also gave a log fold change Tl+ flux (R275C/Slo1WT/beta2) of -0.0391.
Compound `Cc1ncc(CSc2nc(C(C)(C)C)cs2)c(CO)c1O` has a log fold change Tl+ flux (F380Y) of -0.0128, a log fold change Tl+ flux (F380Y/beta1) of -0.0261 and a log fold change Tl+ flux (F380Y/beta2Delta) of -0.035. The log fold change Tl+ flux (F380Y/beta4) was -0.0366, the log fold change Tl+ flux [1] was -0.0352 and the log fold change Tl+ flux (R275C) was -0.0209. It also gave a log fold change Tl+ flux (R275C/beta1) of -0.00193, a log fold change Tl+ flux (R275C/beta2Delta) of 0.0196 and a log fold change Tl+ flux (R275C/beta4) of 0.00379. For the same compound, the log fold change Tl+ flux (R275C/Slo1WT/beta2) was -0.00882.
In the case of `Cc1cc(Nc2ccc(F)cc2F)nc(SCc2c(Cl)cccc2Cl)n1`, the log fold change Tl+ flux (F380Y) is reported as -0.0282, the log fold change Tl+ flux (F380Y/beta1) is reported as -0.0344 and the log fold change Tl+ flux (F380Y/beta2Delta) is reported as -0.0422. For the same compound, the log fold change Tl+ flux (F380Y/beta4) was -0.123 (active), the log fold change Tl+ flux [1] was -0.039 and the log fold change Tl+ flux (R275C) was -0.0547. The log fold change Tl+ flux (R275C/beta1) was -0.0316, the log fold change Tl+ flux (R275C/beta2Delta) was -0.000965 and the log fold change Tl+ flux (R275C/beta4) was -0.0113. The log fold change Tl+ flux (R275C/Slo1WT/beta2) was -0.0702.
With `CSc1nnc(SCC(=O)c2ccc3c(c2)OCCO3)s1` the log fold change Tl+ flux (F380Y) was -0.00388, the log fold change Tl+ flux (F380Y/beta1) was -0.019 and the log fold change Tl+ flux (F380Y/beta2Delta) was -0.0362. The log fold change Tl+ flux (F380Y/beta4) was -0.049, the log fold change Tl+ flux [1] was -0.0346 and the log fold change Tl+ flux (R275C) was -0.06. For the same compound, the log fold change Tl+ flux (R275C/beta1) was -0.119 (active), the log fold change Tl+ flux (R275C/beta2Delta) was -0.146 (active) and the log fold change Tl+ flux (R275C/beta4) was -0.0816 (active). For the same compound, the log fold change Tl+ flux (R275C/Slo1WT/beta2) was -0.0418.
For `Cc1cc2c(NC(=O)c3ccccc3C(=O)O)cccc2nn1`, the log fold change Tl+ flux (F380Y) was -0.0132, the log fold change Tl+ flux (F380Y/beta1) was 0.714 (active) and the log fold change Tl+ flux (F380Y/beta2Delta) was -0.0393. The log fold change Tl+ flux (F380Y/beta4) was 0.0303, the log fold change Tl+ flux [1] was 0.0158 and the log fold change Tl+ flux (R275C) was 0.0158. The log fold change Tl+ flux (R275C/beta1) was -0.0051, the log fold change Tl+ flux (R275C/beta2Delta) was -0.00027 and the log fold change Tl+ flux (R275C/beta4) was -0.0138. For the same compound, the log fold change Tl+ flux (R275C/Slo1WT/beta2) was -0.00217.
`O=C(CC1SC(=NC2CC3C=CC2C3)NC1=O)Nc1ccccc1Cl` (stereo not given) gave a log fold change Tl+ flux (F380Y) of 0.0694, a log fold change Tl+ flux (F380Y/beta1) of 0.0502 and a log fold change Tl+ flux (F380Y/beta2Delta) of 0.0241. The log fold change Tl+ flux (F380Y/beta4) was -0.0131, the log fold change Tl+ flux [1] was -0.0156 and the log fold change Tl+ flux (R275C) was 0.0384. It also gave a log fold change Tl+ flux (R275C/beta1) of 0.0688, a log fold change Tl+ flux (R275C/beta2Delta) of 0.032 and a log fold change Tl+ flux (R275C/beta4) of 0.0398. For the same compound, the log fold change Tl+ flux (R275C/Slo1WT/beta2) was -0.0439.
`CCOC(=O)c1cnc(C(F)(F)F)nc1NN=Cc1c(Cl)cccc1Cl` gave a log fold change Tl+ flux (F380Y) of -0.0741, a log fold change Tl+ flux (F380Y/beta1) of 0.0122 and a log fold change Tl+ flux (F380Y/beta2Delta) of -0.0116. For the same compound, the log fold change Tl+ flux (F380Y/beta4) was 0.00688, the log fold change Tl+ flux [1] was -0.0599 and the log fold change Tl+ flux (R275C) was -0.0944 (active). The log fold change Tl+ flux (R275C/beta1) was -0.124 (active), the log fold change Tl+ flux (R275C/beta2Delta) was -0.0798 and the log fold change Tl+ flux (R275C/beta4) was -0.0487. The log fold change Tl+ flux (R275C/Slo1WT/beta2) was -0.0141.
With `O=C(NCc1ccc2c(c1)OCO2)C1CCN(C(=O)OCc2ccccc2)CC1` the log fold change Tl+ flux (F380Y) was 0.035, the log fold change Tl+ flux (F380Y/beta1) was -0.0838 (active) and the log fold change Tl+ flux (F380Y/beta2Delta) was -0.059. It also gave a log fold change Tl+ flux (F380Y/beta4) of -0.064, a log fold change Tl+ flux [1] of 0.019 and a log fold change Tl+ flux (R275C) of 0.0676. It also gave a log fold change Tl+ flux (R275C/beta1) of 0.0117, a log fold change Tl+ flux (R275C/beta2Delta) of -0.0269 and a log fold change Tl+ flux (R275C/beta4) of -0.0162. For the same compound, the log fold change Tl+ flux (R275C/Slo1WT/beta2) was 0.0194.
For `Cn1c(C(F)(F)F)nnc1S(=O)(=O)Cc1ccc(-c2csnn2)cc1`, the log fold change Tl+ flux (F380Y) was 0.0645, the log fold change Tl+ flux (F380Y/beta1) was 0.0098 and the log fold change Tl+ flux (F380Y/beta2Delta) was 0.0485. The log fold change Tl+ flux (F380Y/beta4) was 0.114 (active), the log fold change Tl+ flux [1] was 0.00754 and the log fold change Tl+ flux (R275C) was 0.0229. For the same compound, the log fold change Tl+ flux (R275C/beta1) was -0.0587, the log fold change Tl+ flux (R275C/beta2Delta) was 0.0374 and the log fold change Tl+ flux (R275C/beta4) was -0.0154. The log fold change Tl+ flux (R275C/Slo1WT/beta2) was -0.0301.
